Laboratory results from PubChem BioAssay (NCATS).
Inconclusive results are not listed. Active and inactive are the calls of the source. Unless noted, calls come from the whole dose curve; as a rule, active = well fitted curve in the direction sought with a large enough effect; inconclusive = small, poorly fitted or top-dose-only effect, or another doubt; inactive = no such curve, though single readings can be large; an effect the other way counts as inactive or inconclusive.

Assays:
[1] = Quantitative High-Throughput drug screen in 47 multiple myeloma cell lines against the NCATS MIPE library collection: OPM2_DSMZ cell viability assay (AID 1919872); conditions: OPM2 myeloma viability, CellTiter-Glo ATP luminescence, 48 h; series mostly up to 45.8 µM; note: nearly all actives have a fitted effect of over 30% in size; note: potency is the fitted concentration of half-maximal effect
Summary of the method: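 CellTiter-Glo ATP luminescence gave viability after 48 h compound treatment at 37C of 500 multiple myeloma cells per well. Normalisation used DMSO-only wells as 100% and media-only wells as 0% viability; primary qHTS of approved and investigational drugs.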

[2] = Quantitative High-Throughput drug screen in 47 multiple myeloma cell lines against the NCATS MIPE library collection: KMS11_JCRBsus cell viability assay (AID 1919873); conditions: KMS11 myeloma viability, CellTiter-Glo ATP luminescence, 48 h; series mostly up to 45.8 µM; note: nearly all actives have a fitted effect of over 50% in size; note: potency is the fitted concentration of half-maximal effect
Summary of the method: (§1)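 qHTS format: cells plated (500/well), pin-dosed with MIPE 4.0 compounds, kept 48 h at 37 °C. Readout was CellTiter-Glo luminescence, median RLU.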

[3] = Quantitative High-Throughput drug screen in 47 multiple myeloma cell lines against the NCATS MIPE library collection: KMS28BM_JCRB cell viability assay (AID 1919874); conditions: CellTiter-Glo ATP, 48 h; series mostly up to 45.8 µM; note: nearly all actives have a fitted effect of over 35% in size; note: potency is the fitted concentration of half-maximal effect
Summary of the method: as §1

[4] = qHTS drug screen for cell cycle checkpoint inhibitors in PARPi-resistant BRCA-mutant ovarian cancer cell lines. (AID 1963452; calls by dose curve; note: potency is the fitted concentration of half-maximal effect); conditions: PEO1/OlaR viability, CellTiter-Glo luminescence, 96 h; for Z-AUC: stronger effect = lower value
Summary of the method: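 PEO1, PEO4 and PEO1/OlaR ovarian cancer cells, 600 per well, exposed 96 h at 37C to a dilution series. Viability read by CellTiter-Glo luminescence, normalized to DMSO and empty wells; activity summarized as Z-AUC.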

[5] = qHTS for identification of novel therapeutic agents for treatment of microphthalmiaassociated transcription factor (MiT) renal cell carcinoma (RCC) (AID 1963991; calls by dose curve; note: potency is the fitted concentration of half-maximal effect); conditions: CellTiter-Glo, 48 h; for z-score: stronger effect = lower value
Summary of the method: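 Three TFE3-fusion RCC lines (UOK109, UOK124, UOK145), 500 cells/well in complete medium, were treated with MIPE 4.0 compounds for 48 hours at 37 C. Viability was by CellTiter-Glo luminescence, normalized to DMSO (100%) and empty wells (0%); curves fitted over 11 concentrations.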

[6] = qHTS profiling for inhibitors of Plasmodium falciparum proliferation (AID 504749);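 note: 0% = DMSO vehicle and full inhibition = artemisinin control; nearly all actives have a fitted effect of over 60% in size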; conditions: P. falciparum in erythrocytes, SYBR Green DNA, 72 h, at 28.7 µM (top of the series)
Summary of the method: (§2)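 Quantitative HTS: compounds pinned into medium, infected erythrocytes added (0.3% parasitemia, 2.5% hematocrit), 72 h culture at 37 C under 5% CO2. Saponin/Triton lysis with SYBR Green I, overnight RT, then fluorescence read.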

3D7 = test: as above; conditions: P. falciparum in erythrocytes, SYBR Green DNA, 72 h; series mostly up to 28.7 µM
Summary of the method: as §2

7G8 = test: as above; conditions: P. falciparum in erythrocytes, SYBR Green DNA, 72 h; series mostly up to 28.7 µM
Summary of the method: as §2

AA1029 = test: as above; conditions: P. falciparum in erythrocytes, SYBR Green DNA, 72 h; series mostly up to 28.7 µM
Summary of the method: as §2

AS120 = test: as above; conditions: P. falciparum in erythrocytes, SYBR Green DNA, 72 h; series mostly up to 28.7 µM
Summary of the method: as §2

[7] = measured here: PEO1 parental Z-AUC
[8] = TFE3-RCC UOK109 viability, measured here: UOK109 Z-AUC
[9] = TFE3-RCC viability, measured here: UOK124 Z-AUC
[10] = TFE3-RCC viability, measured here: UOK145 Z-AUC

COC(=O)C1=C(C)NC(C)=C(C(=O)OC(C)C)C1c1cccc2nonc12 (stereo unspecified)
Potency [1]: inactive

O=c1ccc2ccc(O)c(O)c2o1
Potency [1]: inactive | Potency [2]: inactive | Potency [3]: inactive

Cc1ncc([N+](=O)[O-])n1CC(C)O (stereo unspecified)
Potency [1]: inactive | Potency [2]: inactive | Potency [3]: inactive | Z-AUC [4]: 0.202 (inactive) | Z-AUC [4, 7]: 1.06 | Z-AUC ([4]; measured here: PEO4 Z-AUC): 0.768 | z-score [5, 8]: 1.59 | z-score [5, 9]: 0.687 | z-score [5, 10]: 1.68 | activity, negative = inhibition ([6]; parasite line A): 11.8% (inactive) | activity, negative = inhibition ([6]; parasite line B): 17% (inactive) | Potency (3D7): inactive | Potency (7G8): inactive | Potency (AA1029): inactive | Potency (AS120): inactive

c1cnc2cc3c(cc2n1)C1CNCC3C1
Potency [1]: inactive | Potency [2]: inactive | Potency [3]: inactive | Z-AUC [4]: -0.725 (inactive) | Z-AUC [4, 7]: -0.804 | Z-AUC ([4]; measured here: PEO4 Z-AUC): -0.403 | z-score [5, 8]: -0.0233 | z-score [5, 9]: 0.674 | z-score [5, 10]: 0.454

Cc1cccc(-c2[nH]ncc2-c2ccc3ncccc3n2)n1
Potency [1]: inactive

C[C@H](Cc1ccc(O)c(O)c1)[C@@H](C)Cc1ccc(O)c(O)c1
Potency [1]: 18.7 µM (active) | Potency [2]: 18.7 µM (active) | Potency [3]: 23.5 µM (active) | Z-AUC [4]: 1.18 (inactive) | Z-AUC [4, 7]: 0.707 | Z-AUC ([4]; measured here: PEO4 Z-AUC): 0.729

CCOC(=O)C1=C[C@@H](OC(CC)CC)[C@H](NC(C)=O)[C@@H](N)C1
Potency [1]: inactive | Potency [2]: inactive | Potency [3]: inactive | Z-AUC [4]: 0.109 (inactive) | Z-AUC [4, 7]: 0.666 | Z-AUC ([4]; measured here: PEO4 Z-AUC): 0.833 | z-score [5, 8]: 0.372 | z-score [5, 9]: 0.178 | z-score [5, 10]: 0.414

CC(C)[N+]1(C)[C@@H]2CC[C@H]1CC(OC(=O)C(CO)c1ccccc1)C2 (stereo partly specified)
Potency [1]: inactive | Potency [2]: 7.43 µM (active) | Potency [3]: 8.33 µM (active)

NC(=NCc1ccccc1)NC(=O)c1nc(Cl)c(N)nc1N
Potency [1]: inactive | Potency [2]: inactive | Potency [3]: inactive | Z-AUC [4]: -0.929 (inactive) | Z-AUC [4, 7]: -0.393 | Z-AUC ([4]; measured here: PEO4 Z-AUC): -0.0693

CCC[C@@H]1C[C@@H](C(=O)N[C@@H]([C@H]2O[C@H](SC)[C@H](O)[C@@H](O)[C@H]2O)[C@@H](C)O)N(C)C1
Potency [1]: inactive

O=P(O)(O)C(O)(Cn1ccnc1)P(=O)(O)O
Potency [1]: inactive | Potency [2]: inactive | Potency [3]: inactive | Z-AUC [4]: 1.02 (inactive) | Z-AUC [4, 7]: 1.58 | Z-AUC ([4]; measured here: PEO4 Z-AUC): 2.08 | z-score [5, 8]: 0.735 | z-score [5, 9]: 1.17 | z-score [5, 10]: 1.01 | activity, negative = inhibition ([6]; parasite line A): 8.24% (inactive) | activity, negative = inhibition ([6]; parasite line B): -1.43% (inactive) | Potency (3D7): inactive | Potency (7G8): inactive | Potency (AA1029): inactive | Potency (AS120): inactive

CCN(CC)C(=S)SSC(=S)N(CC)CC
Potency [1]: 0.0418 µM (active) | Potency [2]: 0.003 µM (active) | Potency [3]: 0.0019 µM (active) | Z-AUC [4]: 0.318 (inactive) | Z-AUC [4, 7]: 0.214 | Z-AUC ([4]; measured here: PEO4 Z-AUC): 0.454

N[C@@H](Cc1cc(I)c(Oc2cc(I)c(O)c(I)c2)c(I)c1)C(=O)O
Potency [1]: inactive | Potency [2]: inactive | Potency [3]: inactive | Z-AUC [4]: -1.16 (inactive) | Z-AUC [4, 7]: -0.336 | Z-AUC ([4]; measured here: PEO4 Z-AUC): -0.169 | z-score [5, 8]: 0.737 | z-score [5, 9]: 0.682 | z-score [5, 10]: 0.762 | activity, negative = inhibition ([6]; parasite line A): -3.11% (inactive) | activity, negative = inhibition ([6]; parasite line B): -2.18% (inactive) | Potency (3D7): inactive | Potency (7G8): inactive | Potency (AA1029): inactive | Potency (AS120): inactive

Nc1nc(OCc2ccccc2)c2[nH]cnc2n1
Potency [1]: inactive | Potency [2]: inactive | Potency [3]: inactive | Z-AUC [4]: 0.131 (inactive) | Z-AUC [4, 7]: 0.393 | Z-AUC ([4]; measured here: PEO4 Z-AUC): 0.209

O=C(c1ccccc1)c1ccc2n1CCC2C(=O)O (stereo unspecified)
Potency [1]: inactive | Potency [2]: 13.2 µM (active) | Potency [3]: 23.5 µM (active) | Z-AUC [4]: 1.02 (inactive) | Z-AUC [4, 7]: 0.719 | Z-AUC ([4]; measured here: PEO4 Z-AUC): 0.897

CC(C)c1nc(CN(C)C(=O)N[C@H](C(=O)N[C@@H](Cc2ccccc2)C[C@H](O)[C@H](Cc2ccccc2)NC(=O)OCc2cncs2)C(C)C)cs1
Potency [1]: 20.9 µM (active)

Clc1ccc2c(N3CCN(CCCN4CCN(c5ccnc6cc(Cl)ccc56)CC4)CC3)ccnc2c1
Potency [1]: inactive | Potency [2]: inactive | Potency [3]: inactive | Z-AUC [4]: 0.751 (inactive) | Z-AUC [4, 7]: 0.492 | Z-AUC ([4]; measured here: PEO4 Z-AUC): 0.795

CC(C)C[C@H](NC(=O)[C@H](Cc1ccccc1)NC(=O)c1cnccn1)B(O)O
Potency [1]: 0.0264 µM (active) | Potency [2]: 0.0083 µM (active) | Potency [3]: 0.0132 µM (active) | Potency [4]: 0.0098 µM (active) | Z-AUC [4, 7]: -3.19 | Z-AUC ([4]; measured here: PEO4 Z-AUC): -2.39 | Potency ([5]; TFE3-RCC UOK109 viability, active = Z-AUC below -0.8 in all three lines): 0.118 µM (active) | z-score [5, 8]: -1.97 | z-score [5, 9]: -3.15 | z-score [5, 10]: -4.08

COc1cc2nc(N3CCN(C(=O)C4CCCO4)CC3)nc(N)c2cc1OC (stereo unspecified)
Potency [1]: inactive

COc1ccccc1N1CCN(CCN(C(=O)C2CCCCC2)c2ccccn2)CC1
Potency [1]: inactive | Potency [2]: inactive | Potency [3]: inactive

Nc1ccn([C@@H]2O[C@H](CO)[C@@H](O)C2O)c(=O)n1 (stereo partly specified)
Potency [1]: inactive | Potency [2]: 14.8 µM (active) | Potency [3]: inactive | Z-AUC [4]: -1.18 (inactive) | Z-AUC [4, 7]: -1.27 | Z-AUC ([4]; measured here: PEO4 Z-AUC): -0.431 | z-score [5, 8]: 0.798 | z-score [5, 9]: 0.809 | z-score [5, 10]: 0.948 | activity, negative = inhibition ([6]; parasite line A): 12.2% (inactive) | activity, negative = inhibition ([6]; parasite line B): 0.749% (inactive) | Potency (3D7): inactive | Potency (7G8): inactive | Potency (AA1029): inactive | Potency (AS120): inactive

C[C@@H](N)C1CCC(C(=O)Nc2ccncc2)CC1 (stereo partly specified)
Potency [1]: inactive | Potency [2]: inactive | Potency [3]: inactive | Z-AUC [4]: 0.275 (inactive) | Z-AUC [4, 7]: 0.543 | Z-AUC ([4]; measured here: PEO4 Z-AUC): 0.552 | z-score [5, 8]: 1.67 | z-score [5, 9]: 0.534 | z-score [5, 10]: 0.866

O=C(CS(=O)Cc1ccco1)NCC=CCOc1cc(CN2CCCCC2)ccn1 (stereo unspecified)
Potency [1]: inactive | Potency [2]: inactive | Potency [3]: inactive | activity, negative = inhibition ([6]; parasite line A): 3.29% (inactive) | activity, negative = inhibition ([6]; parasite line B): -5.5% (inactive) | Potency (3D7): inactive | Potency (7G8): inactive | Potency (AA1029): inactive | Potency (AS120): inactive
